Reference: PubChem BioAssay (EPA / NIEHS)
Inconclusive results are not listed. The source made the active and inactive calls. The calls were made as follows: active = hit-call score of the fitted dose curve at least 0.9, where 1 is the maximum; inconclusive = response in the unintended direction; inactive = score below 0.9. Where a SMILES comes first, the peptide text is derived from it. [ ]: non-standard residue; d: D form. The star is where a group is joined. Sta = CC(C)C[C@H](N)[C@@H](O)CC(=O)O; Isovaleryl = CC(C)CC(=O)*

Key:
[1] = target: Cellular tumor antigen p53 (Homo sapiens) (UniProt P04637); assay: TOX21_p53_BLA_p2_ratio: Tox21 HCT-116 p53 Agonism Beta-lactamase Assay, Ratio, Phase 2 (AID 2283592)
Procedure, shortened: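 Gain-of-signal p53 agonism was scored from the beta-lactamase FRET ratio (460/530 nm, 405 nm excitation) in HCT116 cells treated 16 h at 37C, 5% CO2, with DMSO serving as negative control and baseline.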

[2] = TOX21_p53_BLA_p5_viability: Viability Assessment in the Tox21 HCT-116 p53 Agonism Beta-lactamase Assay, Phase 5 (AID 2283600)
Procedure, shortened: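 After the 460/530 nm beta-lactamase measurement, the wells received an ATP-detection luciferase reagent; signal was read 30 min later at RT. Compound treatment lasted 16 h on cells pre-incubated 5 h post-seeding.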

[3] = target: Cellular tumor antigen p53 (Homo sapiens) (UniProt P04637); assay: TOX21_p53_BLA_p4_ratio: Tox21 HCT-116 p53 Agonism Beta-lactamase Assay, Ratio, Phase 4 (AID 2283601)
Procedure, shortened: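 Signal is the blue/green (460nm/530nm) ratio of cleaved versus uncleaved CCF4-AM substrate, read after 2 h substrate loading. Cells were HCT116 carrying the p53-responsive beta-lactamase reporter, dosed 16 h at 37C, 5% CO2; CellTiter-Glo measured in parallel.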

[4] = target: Cellular tumor antigen p53 (Homo sapiens) (UniProt P04637); assay: TOX21_p53_BLA_p5_ratio: Tox21 HCT-116 p53 Agonism Beta-lactamase Assay, Ratio, Phase 5 (AID 2283599)
Procedure, shortened: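 Beta-lactamase reporter ratio (blue 460 nm over green 530 nm, 405 nm excitation) after 2 h CCF4-AM loading, in HCT-116 cells exposed 16 h at 37 C to compounds pinned at 217-fold dilution. Increases relative to DMSO baseline scored.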

Measured: outcome

Chain of Cellular tumor antigen p53 (Homo sapiens) (P04637 whole entry, looked up): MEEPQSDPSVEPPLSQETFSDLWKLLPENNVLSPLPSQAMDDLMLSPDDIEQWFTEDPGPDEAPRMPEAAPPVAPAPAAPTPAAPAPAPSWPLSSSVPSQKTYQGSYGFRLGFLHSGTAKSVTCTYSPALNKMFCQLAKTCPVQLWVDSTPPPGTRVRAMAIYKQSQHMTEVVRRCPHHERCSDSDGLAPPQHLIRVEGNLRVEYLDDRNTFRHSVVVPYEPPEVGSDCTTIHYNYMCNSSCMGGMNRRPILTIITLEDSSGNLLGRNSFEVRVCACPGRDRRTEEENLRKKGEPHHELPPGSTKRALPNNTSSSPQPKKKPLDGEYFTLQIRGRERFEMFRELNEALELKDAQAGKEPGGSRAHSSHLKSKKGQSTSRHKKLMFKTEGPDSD

CC(C)CC(=O)N[C@H](C(=O)N[C@H](C(=O)N[C@@H](CC(C)C)[C@@H](O)CC(=O)N[C@@H](C)C(=O)N[C@@H](CC(C)C)[C@@H](O)CC(=O)O)C(C)C)C(C)C (Isovaleryl-VV[Sta]A[Sta]-OH)
inactive: [1] | [2] | [3]

CC(C)C(=O)c1c(C(C)C)nn2ccccc12
inactive: [1] | [4] | [3]

CC(C)(CCC(=O)O)C(=O)O
inactive: [1] | [2] | [3]

OC(CCCN1CCCCC1)(c1ccccc1)c1ccccc1
inactive: [1] | [2]

C=CC(=O)OCC1CCCO1 (stereo not given)
inactive: [1] | [4] | [3]

C=CC(=O)OCCOCCOCCOCCOC(=O)C=C
inactive: [1] | [4] | [3]

COc1cc2nc(N3CCN(C(=O)c4ccco4)CC3)nc(N)c2cc1OC
inactive: [1] | [4] | [3]

Cc1cccc(C(=O)O)c1[N+](=O)[O-]
inactive: [1] | [4] | [3]

Cc1ccc2ccccc2c1[N+](=O)[O-]
inactive: [1] | [4] | [3]

O=c1[nH]cnc2c1ncn2[C@@H]1O[C@H](CO)[C@@H](O)[C@H]1O
inactive: [1] | [4] | [3]

CN(C)C=Nc1c(I)cc(I)c(CCC(=O)O)c1I
inactive: [1] | [2]

Cc1cccc(C)c1NC(=O)CN1CCCCCC1
inactive: [1] | [2] | [3]

CCCCCCCCCCCCCCCC/C=C/C1CC(=O)OC1=O (stereo not given)
inactive: [1] | [4] | [3]

S=C=Nc1ccc(N=C=S)cc1
inactive: [1] | [4] | [2] | [3]

CCN1CCc2nc(N)oc2CC1
inactive: [1] | [4] | [2] | [3]
